# Results as given in PubChem BioAssay AID2685 (National Center for Advancing Translational Sciences (NCATS), 2010).
# About 2,100 (0.66%) of roughly 320,000 compounds were called active. Inconclusive results (about 53%) are left out. Calls follow the shape of the dose curve; as a rule, active = well fitted inhibition curve with a large enough effect in the signal ratio, with a control signal flat (not every such curve was filed as active); inconclusive = small, poorly fitted or top-dose-only effect, or effect the other way, or a change in a side signal; inactive = flat fitted curve, though single readings scatter; the % refers to the signal ratio. Many of the other results were omitted from the sample, so actives are more common in it than they were.
# Test: qHTS Assay for Lipid Storage Modulators in Drosophila S3 Cells;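 as to cell number change: cells counted by Cell Tracker Red CMTPX staining in the red channel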; as to lipid storage change, negative = inhibition: % is scaled to controls: 0 for no effect and ±100 for the full control effect
# Conditions: BODIPY lipid droplet fluorescence, 18-24 h, cells fed with added oleic acid; cell number change: measured here: cell count max response; series mostly up to 46.1 µM; lipid storage change, negative = inhibition: at the top concentration
# From the text: NIH Molecular Libraries Probe Production Centers Network [MLPCN] NIH Chemical Genomics Center [NCGC] MLPCN Grant: 1 R03 MH085686-01 Assay Submitter (PI): Beller, Mathias; Max-Planck-Institut fur Biophysikalische Chemie NCGC Assay Overview: Storing lipids as a reservoir for energy or the anabolism of elementary metabolites is a common feature of probably all cells and is conserved from bacteria to humans. The universal cellular lipid storage organelle is the so-called lipid storage droplet (LD). Although ubiquitous, LDs share a simple structure composed of a hydrophobic core that harbors the storage lipids, which is shielded by a droplet-specific phospholipid monolayer to which proteins are attached. The current model of LD biogenesis involves an incorporation of the lipid core into the membrane leaflets of the endoplasmic reticulum (ER) followed by a subsequent budding-like maturation of a LD, which ultimately pinches off. Once released, LD volume can increase by localized lipogenesis or fusion of existing droplet. Storage lipids are re-mobilized enzymatically by lipase activity. Lipase regulation in the adipocyte is heavily studied and involves multiple components including catecholamine signaling, the LD-associated proteins Perilipin and comparative gene identification (CGI-58) and at least two lipases named hormone sensitive lipase (HSL) and adipocyte triglyceride lipase (ATGL). LD regulation outside of the adipocyte is poorly understood and only few components are known. However, there is an urgent need to learn more about ectopic fat depots as mislocalized storage of lipids, for example in the liver or muscle, is an eminent health problem associated with insulin resistance or the metabolic syndrome. We developed a laser-scanning cytometer assay to enable 1,536-well screening and combined the results of the small molecules screen with an RNAi database based on lipid storage.
# Triacsin C (Sigma-Aldrich T-4540), an inhibitor of long-chain fatty acyl CoA synthetase that blocks synthesis of triglycerides, was used as a positive control for lipid under-storage. A total of 23 nL of compound solution of different concentrations were transferred to the assay plates using a Kalypsys pin tool equipped with a 1,536-pin array containing 10-nL slotted pins (FP1S10, 0.457-mm diameter, 50.8 mm long; V&P Scientific). One microliter of oleic acid (400 uM) was added, and the plate was lidded with stainless steel rubber gasket lined lids containing pinholes. […] Fluorescence was detected by excitation of the fluorophores with a 488-nm laser on an Acumen Explorer (TTP Lab Tech). The total intensity in channel 2 (500-530 nm) reflected lipid droplet accumulation. Cells were detected using channel 3 (575-640 nm) with 5-um width and 100-um depth filters. The ratio of the number of objects in PMT channel 2 over the number of objects in PMT channel 3 was also calculated. Percent activity was computed relative to an internal control (100% inhibited lipid droplet deposition due to the presence of 20 uM Triacsin C), which was added to 32 wells/plate.
# Potency is read from the fitted curve at half-maximal effect.
Compound,"lipid storage change, negative = inhibition",cell number change,Potency,outcome
CC(=NC1CCN(Cc2ccccc2)CC1)c1c(O)n(C)c(=O)n(C)c1=O,,4.54%,29.1 µM (active),
O=c1[nH]c(=O)n(-c2ccc(Br)cc2)c(O)c1C=NC(CO)(CO)CO,-18.1% (inactive),-6.55%,,
Cn1c(=O)c2c(nc(N/N=C/c3c(O)n(-c4ccccc4)c(=S)[nH]c3=O)n2C)n(C)c1=O,12.3% (inactive),0.523%,,
CN(C)C(=O)Nc1cccc(OC(=O)N(C)C)c1,,,32.6 µM (active),
O=C1NC(=S)NC(=O)C1=Cc1cccn1-c1ccc(O)cc1,-23.9% (inactive),-0.957%,,
CCCCOc1ccc(CC2C(=O)N(C)C(=O)N(C)C2=O)cc1,13.1% (inactive),-19.6%,,
O=c1c2ccccc2nc(/C=C/c2ccccn2)n1-c1ccccc1,,5.25%,,inactive
C#CC[N+]1(C)[C@@H]2CC(OC(=O)C(CO)c3ccccc3)C[C@H]1C(O)C2 (some centres not stated),0.585% (inactive),7.57%,,
O=C1NC(=O)C(CCc2ccncc2)(Cc2ccc(OCc3ccccc3)cc2)C(=O)N1,-0.298% (inactive),9.1%,,
O=C(Nc1ccccc1OC(=O)N1CCCCC1)N1CCCCC1,2.68% (inactive),3.87%,,
C=C(COC(C)=O)CC1CC(O)[C@]2(C)OC3CC4OC5C[C@]6(C)O[C@]7(C)CCC8OC9C[C@]%10(C)OC%11C(C)=CC(=O)OC%11CC%10OC9C[C@@H](C)C8OC7CC6O[C@]5(C)C/C=C\C4OC3CC2O1 (some centres not stated),-27.9% (inactive),,,
CC1(C)C2CC=C(CN3CCOCC3)C1C2 (configuration not stated),-7.26% (inactive),1.35%,,
CC(=O)Nc1ccccc1OC(=O)N1CCOCC1,,,18.4 µM (active),
Fc1ccccc1CNC1CN2CCC1CC2 (configuration not stated),-9.85% (inactive),4.51%,,
CN(C)CCN=Cc1c(O)n(C2CCCCCC2)c(=O)[nH]c1=O,-7.53% (inactive),6.67%,,
COc1ccc(C)cc1NC(=O)c1c(C)nn(Cc2ccccc2)c1Cl,-6.79% (inactive),-8.13%,,
O=C1NC(=O)C(=Cc2ccsc2)C(=O)N1,-2.16% (inactive),11.6%,,
OC(c1ccccc1)(c1ccccc1)C1CCNCC1,,,25.9 µM (active),
N#Cc1c(N2CCNCC2)nc(-c2ccco2)c2c1CCCC2,-5.93% (inactive),11.9%,,
CCC(=NCCO)c1c(O)n(-c2ccccc2)c(=O)[nH]c1=O,,-16.7%,20.6 µM (active),
CSc1ncc(/C=C2/C(=O)NC(=O)N(c3ccc(C)cc3)C2=O)cn1,7.12% (inactive),8.62%,,
O=c1c2cc(Cl)cc(Cl)c2nc(CN2CCOCC2)n1-c1ccccc1F,20% (inactive),-6.69%,,
C[n+]1c(-c2ccccc2)cc(-c2ccc(O)cc2)cc1-c1ccccc1,24.3% (inactive),-18%,,
CCC(=NCCO)c1c(O)n(-c2ccc(Cl)cc2)c(=O)[nH]c1=O,2.83% (inactive),11.3%,,
CSc1ccccc1C(=O)C1CCCN(Cc2cccc(C)n2)C1 (configuration not stated),3.17% (inactive),5.61%,,
CCOC(=O)C(C)(CC)NC(=O)CSP(=S)(OCC)OCC (configuration not stated),,,,inactive

Compound,"lipid storage change, negative = inhibition",cell number change,Potency,outcome
CC12CN3CCN(CC(C3)/C1=N/NC(N)=O)C2,-11.3% (inactive),0.944%,,
Cc1nc2ccccc2c(=O)n1-c1ccc(Cl)c(Cl)c1,5.88% (inactive),8.67%,,
COc1ccc(N2CCN(Cc3nc4ccccc4[nH]3)CC2)cc1,-14.5% (inactive),15.8%,,
CCCCn1c(=O)c(C(=O)NCCc2ccccc2)c(O)c2ccccc21,,-5.77%,,inactive
Cc1cc(OCC(=O)NCC(O)c2ccccc2)c2c3c(c(=O)oc2c1)CCC3 (configuration not stated),,-16.3%,20.6 µM (active),
CCN(CC)C(=O)c1ccc(NC(=O)COc2ccc(-c3nn(C)c(=O)c4ccccc34)cc2)cc1,,-2.38%,,inactive
C=CCn1c(C)c(C=C2C(=O)NC(=O)NC2=O)c2ccccc21,9.58% (inactive),5.7%,,
COc1ccc(C(=O)C2CCCN(Cc3ccc(C)s3)C2)c(OC)c1 (configuration not stated),-12.3% (inactive),-6.83%,,
C(CCc1nn[nH]n1)CCc1nn[nH]n1,-0.854% (inactive),0.918%,,
CCCCCn1c(=O)c(C(=O)Nc2ncccc2C)c(O)c2ccccc21,20.1% (inactive),-11.8%,,
CCC(=NCc1ccco1)c1c(O)n(-c2ccccc2)c(=O)[nH]c1=O,15.4% (inactive),12.1%,,
CN(C)c1ccc(NC(=O)CN2C(=O)CN=C(c3ccccc3)c3cc(Cl)ccc32)cc1,-4.46% (inactive),4.79%,,
COc1ccc(CN2C(=O)NC(=O)/C(=C/c3ccc([N+](=O)[O-])s3)C2=O)cc1,-13.4% (inactive),7.76%,,
CCC(CC)NCc1c[nH]c2ccccc12,-2.64% (inactive),-0.482%,,
CC(C)C12CN3CCN(CC(C3)/C1=N\O)C2,,-1.85%,6.51 µM (active),
CCOC(=O)N(C)c1ccc(C(O)(C(=O)OC)C(F)(F)F)cc1 (configuration not stated),11.7% (inactive),10.8%,,
CN1C(=O)/C(=C/c2cccn2-c2ccc3ccccc3c2)C(=O)NC1=S,,-19%,3.26 µM (active),
COc1ccc(CC(C)NCCc2ccc(OC)c(OC)c2)cc1 (configuration not stated),,5.07%,,inactive
O=C(c1ccc2c(c1)OCO2)C1CCCN(Cc2ccccn2)C1 (configuration not stated),22.4% (inactive),1.62%,,
Cc1ccc(-c2cc(-c3ccc(C)cc3)[n+](-c3ccc(C(=O)O)cc3)c(-c3ccc(C)cc3)c2)cc1,8.58% (inactive),12.1%,,
CC1CCCCN1CCNS(=O)(=O)c1ccc2c(c1)oc(=O)n2C (configuration not stated),,,29.1 µM (active),
CCN(CC)C(=O)c1ccc(NC(=O)c2ccc(-c3nn(C)c(=O)c4ccccc34)cc2)cc1,2.66% (inactive),4.89%,,
Cc1ccsc1C(=O)C1CCCN(CCO)C1 (configuration not stated),15.5% (inactive),-5.68%,,
COc1ccc(CNCCc2c(C)[nH]c3ccc(OC(F)(F)F)cc23)c(OC)c1,,-24.6%,2.06 µM (active),
O=C1CN=C(c2ccccc2)c2ccccc2N1Cc1ccc(C(F)(F)F)cc1,,,,inactive
CCOC(=O)c1ccc(N=C(c2ccccc2)c2c(O)n(C)c(=O)n(C)c2=O)cc1,-0.0351% (inactive),1.32%,,
